Screens (PubChem BioAssay)
In the library only some 10% were active in any assay of this set; here they are far more common.
BAZ2B inh: qHTS Assay for Inhibitors of BAZ2B; AlphaScreen BAZ2B-H3K14Ac peptide displacement; Potency, µM (top dose mostly 114 µM), for inactives: at the highest dose activity change, negative = inhibition, actives largely listed as inhibitors; 360,000 compounds, 4.4% hits; note: potency is the fitted concentration of half-maximal effect; % is set by controls: 0 for no effect and ±100 for the full control effect; nearly all actives have a fitted effect of over 60% in size
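In this displacement format the biotinylated H3(5-23) peptide acetylated at Lys14 serves as ligand at 50 nM, with BAZ2B at 50 nM in PBS pH 7.4 containing 0.01% Tween-20. Donor and acceptor beads are 10 ug/mL final.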
HP1b binding inh: HTS for Inhibitors of HP1-beta Chromodomain Interactions with Methylated Histone Tails; 390,000 compounds, 0.56% hits; AlphaScreen HP1-beta / biotin-H3K9me3 peptide binding; Chromobox protein homolog 1 (Homo sapiens), P83916; Potency, µM (titrated, usually from 114 µM), inactives show at the highest dose activity change, negative = inhibition, most hits filed as inhibitors; note: potency is the fitted concentration of half-maximal effect; nearly all actives have a fitted effect of over 70% in size
Target sequence (P83916 whole entry, looked up): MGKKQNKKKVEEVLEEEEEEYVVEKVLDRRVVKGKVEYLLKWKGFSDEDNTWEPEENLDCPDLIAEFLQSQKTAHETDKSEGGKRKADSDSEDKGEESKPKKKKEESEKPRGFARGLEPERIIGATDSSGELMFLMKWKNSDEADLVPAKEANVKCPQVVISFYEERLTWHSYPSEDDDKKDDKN
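HP1-beta protein (50 nM final) preincubated 30 min at room temperature with biotinylated H3(1-18)K9me3 peptide (50 nM) in PBS pH 7.4, 0.01% Tween-20, then compound added for 30 min. AlphaScreen streptavidin donor/nickel chelate acceptor beads (10 ug/mL final), 30 min dark, luminescence read.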
Six1-Eya2 blk: qHTS Assay for Inhibitors of the Six1/Eya2 Interaction. activity change, % (concentration not given with the values). Homeobox protein SIX1 (Homo sapiens) + Protein phosphatase EYA2 (Homo sapiens), …. AID 651725, 2012. AlphaScreen GST-Six1/His-Eya2 binding, biochemical; stronger effect = lower value. 360,000 compounds, 0.56% hits; in the data active = activity change below about -65%; inconclusive = mostly about -30% to -63%; note: % is set by controls: 0 for no effect and ±100 for the full control effect
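Six1/Eya2 binding was read as AlphaScreen signal after compounds were pinned into GST-Six1 plus His-tagged Eya2 (5X stock 250/500 nM) in pH 8.0 Tris/NaCl/TCEP buffer, beads added, then incubated 1 h, 37 C, dark.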
JMJD2A Tudor: qHTS Assay for Inhibitors of JMJD2A-Tudor Domain. AlphaScreen JMJD2A-Tudor / H3K4me3 peptide binding. AID 504339, 2011. 390,000 compounds, 4.4% hits. Lysine-specific demethylase 4A (Homo sapiens), O75164. Potency, µM (series often up to 114 µM), for the others: at the top dose activity change, negative = inhibition, actives largely listed as inhibitors; note: potency is the fitted concentration of half-maximal effect; % is set by controls: 0 for no effect and ±100 for the full control effect; nearly all actives have a fitted effect of over 50% in size
G9a block: qHTS Assay for Inhibitors of Histone Lysine Methyltransferase G9a; Potency, µM (doses to about 102 µM), without a hit: top-dose activity, negative = inhibition, hits mostly inhibitors; G9a H3K9 monomethylation, AlphaScreen, 2 h; 350,000 compounds, 8.8% hits; note: potency is the fitted concentration of half-maximal effect; % is set by controls: 0 for no effect and ±100 for the full control effect; nearly all actives have a fitted effect of over 75% in size
Target sequence (Q96KQ7 913-1193 limits assumed): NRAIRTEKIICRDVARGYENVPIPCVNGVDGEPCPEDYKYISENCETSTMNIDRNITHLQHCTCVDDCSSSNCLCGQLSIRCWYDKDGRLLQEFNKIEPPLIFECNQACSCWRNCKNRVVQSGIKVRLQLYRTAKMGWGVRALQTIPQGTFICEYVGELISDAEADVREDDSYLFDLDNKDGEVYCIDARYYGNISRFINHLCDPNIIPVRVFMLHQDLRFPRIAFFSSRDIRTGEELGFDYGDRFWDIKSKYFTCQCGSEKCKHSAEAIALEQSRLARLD
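Using a bead-based AlphaScreen, monomethylated H3K9 product from 2 h room-temperature reactions (G9a 20 nM, peptide 500 nM, SAM 20 uM) was detected with 0.5 ug/mL rabbit anti-H3K9me1 antibody.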
CtBP-E1A inh: qHTS Assay for Inhibitors of the CtBP/E1A Interaction; CtBP / adenovirus E1A interaction (AlphaScreen); AlphaScreen GST-E1A/His-CtBP binding, 1536-well; stronger effect = lower value; activity change, % (no concentration beside the values); 340,000 compounds, 0.49% hits; AID 651724, 2012; in the data active = activity change below about -65%; inconclusive = mostly about -30% to -63%; note: % is set by controls: 0 for no effect and ±100 for the full control effect
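GST-E1A and His-tagged CtBP (125 nM each as 5X stock) were preincubated with pin-transferred compound for 2 h at 37 °C in the dark, then glutathione donor and nickel acceptor beads were added for 1 h before AlphaScreen reading.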
Numbers without * were called inactive; ? = inconclusive; nt = no result shown; ! = not confirmed by another sample; [ ] = remark or other dose. Unless noted, calls come from the whole dose curve; as a rule, active = well fitted inhibition curve with a large enough effect; inconclusive = small, poorly fitted or top-dose-only effect; inactive = no such curve, though single readings can be large or run the other way.

SMILES	BAZ2B inh	HP1b binding inh	Six1-Eya2 blk	JMJD2A Tudor	G9a block	CtBP-E1A inh
Cc1cccc(N2CCN(C(=O)CCS(=O)(=O)c3ccc4c(c3)CC(=O)N4C)CC2C)c1 (stereo unspecified)	-3.5%	19.9%	nt	3.2%	?	nt
Cc1nnc(N=c2ssnc2Cl)o1	?	?	-1.8	44.7µM*	2.7%[0.501 µM]	-22.0
COC(=O)[C@H](Cc1ccccc1)NC(=O)[C@@H](N)CC(=O)OCc1ccccc1	?	-10.6%	2.3	?	5.5%[0.501 µM]	5.0
CCOc1ccc(/C=c2\sc3nc(-c4ccco4)nn3c2=O)cc1OCC	-3.7%	-1.1%	-2.8	?	?	-0.8
CC(=O)C1=C(O)C(=O)N(c2ccc(C(=O)O)cc2)C1c1ccccc1 (stereo unspecified)	?	8.8%	1.5	31.6µM*	44.7µM*	-6.8
C/C(=N\OCC(=O)N/N=C/c1ccccc1O)c1cccs1	18.5%	38.4%	?	-15.1%	84.8%[59 µM]	-67.0*
C=CCN1C=C2C(=O)C(C)(OC(=O)CCC(=O)OC)C(=O)C(Br)=C2C=C1c1ccc(OC)cc1 (stereo unspecified)	?	-11.0%	-9.5	?	22.5%[12.7 µM]	-1.8
COc1ccc(Oc2ncc3nc(-c4cccs4)c(=O)n(C)c3n2)cc1	nt	nt	nt	nt	4.4%[12.7 µM]	nt
CCOC(=O)CC1Sc2ccccc2NC1=O (stereo unspecified)	-4.6%	36.0%	0.8	0.0%	10µM*	9.8
O=C(NCc1ccccn1)c1ccc(NS(=O)(=O)c2cccc([N+](=O)[O-])c2)cc1	11.1%	43.4%	-2.4	-8.1%	39.2%[12.7 µM]	-8.3
COc1ccc(-c2cc(C(=O)c3c(N)n(C)c(=O)n(C)c3=O)c3ccccc3n2)cc1OC	-19.5%	31.6%	-13.2	-25.0%	-47.4%	0.0
COc1ccc(NC(=S)NC2CCCCCC2)c(OC)c1	?	?	-4.5	-29.6%	?	-10.3
CC1CN(S(=O)(=O)c2ccc(C(=O)Nc3nnc(-c4ccccn4)o3)cc2)CC(C)O1 (stereo unspecified)	nt	36.6%	-9.6	89.1µM*	-28.2%	-13.3
O=C1NC(=O)C2(CCc3ccccc32)N1 (stereo unspecified)	-5.5%	19.0%	13.4	-1.7%	-5.2%[0.501 µM]	0.6
COCc1nnc(NC(=O)c2ccc(S(=O)(=O)N3CCCCCC3)cc2)o1	?	69.1%	-13.5	79.4µM*	36.2%	-9.5
O=C(Nc1cccc(C(F)(F)F)c1)c1scc2c1OCCO2	1.1%	2.8%	4.2	50.1µM*	1.2%	10.2
Cc1nonc1C(=O)N1CCCC(Nc2ccc(C(C)C)cc2)C1 (stereo unspecified)	?	29.3%	-0.8	-16.9%	35.5µM*	nt
Cn1c2c(c(=O)[nH]c1=O)C(c1cccc(O)c1)C1=C(N2)c2ccccc2C1=O (stereo unspecified)	?	-13.3%	-19.1	-34.0%	31.6µM*	-12.2
COc1ccc(NC(=O)CNc2ccccc2C(C)=O)cc1S(=O)(=O)N1CCOCC1	nt	43.8%	-4.5	-13.8%	nt	-1.6
CC(C(=O)O)n1c2ccccc2c2cnn(C)c(=O)c21 (stereo unspecified)	-5.8%	39.7%	26.6	-4.8%	44.7µM*	3.2
COc1ccc(-c2cc3nc(C)c(CCC(=O)NCc4ccccc4Cl)c(C)n3n2)c(OC)c1	-7.2%	21.2%	nt	-9.4%	-35.8%[59 µM]	nt
O=C(NC(=O)N1CCCC1)c1csnn1	0.5%	4.5%	2.4	-5.9%	56.2µM*	8.5
Cc1ccc(NC(=O)C2=CN3CCS(=O)(=O)N=C3C=C2)cc1	nt	35.1%	2.6	-13.7%	nt	-3.4
Cn1c(=O)c2c(-c3ccccc3)n3c4ccccc4nc(-c4ccccc4)c3c2n(C)c1=O	1.5%	43.3%	nt	3.8%	4.4%[59 µM]	nt
O=c1[nH]c(=S)[nH]c2sc3c(c12)CCCCCC3	-26.6%	-6.1%	14.7	?	2.24µM*	-0.6
SMILES	BAZ2B inh	HP1b binding inh	Six1-Eya2 blk	JMJD2A Tudor	G9a block	CtBP-E1A inh
Cc1cc2c(cc1S(=O)(=O)CCC(=O)N(C)Cc1ccccc1)OCC(=O)N2	12.6µM*!	?	-1.7	20µM*!	11.2µM*	-5.1
CCn1nc(-c2ccc(C)cc2)nc2c(=O)n(C)c(=O)nc1-2	nt	24.9%[57 µM]	nt	-6.2%[57.1 µM]	nt	nt
O=C(COC(=O)[C@H](Cc1c[nH]c2ccccc12)NC(=O)c1ccc(Cl)cc1)Nc1ccc2c(c1)OCO2	56.2µM*	-13.4%	-13.2	?	?	-4.8
Cc1cc(C)nc(SCCCNCc2ccccc2)n1	-38.1%	27.9%	2.0	-15.4%	50.1µM*	1.7
O=C(O)C(c1ccccc1)N1C(=O)/C(=C/c2cccs2)SC1=S (stereo unspecified)	-9.7%	-20.0%	-26.6	3.98µM*	nt	?
COc1cc(S(=O)(=O)NC(C)C)ccc1Cl	9.0%	8.3%	1.4	-3.6%	21.1%[12.7 µM]	0.2
CC(OC(=O)c1cc(=O)[nH]c2ccccc12)C(=O)Nc1ccccc1F (stereo unspecified)	8.1%	35.9%	-3.5	2.9%	31.6µM*	13.7
Cc1ccc(NNC2CC(=O)N(c3cccc(Cl)c3)C2=O)cc1 (stereo unspecified)	?	34.8%	-3.9	-32.9%	10µM*	-20.5
O=C(NCCc1ccc(Cl)cc1)c1c2c(nc3ccccc13)C(=O)N(C1CCCCC1)C2	-3.5%	32.5%	nt	-8.3%	13.3%[59 µM]	nt
O=C(c1cc(-c2cccc(O)c2)on1)N1CCCC1	-1.0%	10.1%	-13.6	-9.2%	50.1µM*	-7.2
